BAZ2B inh = inhibitors of human BAZ2B bromodomain; 4.4% of 360,000 active; Q9UIF8; AlphaScreen BAZ2B-H3K14Ac peptide displacement; AID 504333; Potency, µM (titrated, usually from 114 µM), for inactives: at the top dose activity change, negative = inhibition, usual class: inhibitors; further: on the % scale 0 is the no-effect control and ±100 the full control effect; nearly all actives have a fitted effect of over 60% in size
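In this displacement format the biotinylated H3(5-23) peptide acetylated at Lys14 serves as ligand at 50 nM, with BAZ2B at 50 nM in PBS pH 7.4 containing 0.01% Tween-20. Donor and acceptor beads are 10 ug/mL final.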
L3MBTL1 inh = L3MBTL1 (human) inhibition; 0.66% of 230,000 active; AlphaScreen L3MBTL1–H3K9me1 peptide binding; AID 485360; Q9Y468; Potency, µM (series often up to 57.1 µM), inactives show at the highest dose activity, negative = inhibition, most hits filed as inhibitors; further: on the % scale 0 is the no-effect control and ±100 the full control effect; nearly all actives have a fitted effect of over 60% in size
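Read-out is AlphaScreen signal from streptavidin donor and nickel chelate acceptor beads (10 ug/mL final each) bridging L3MBTL1 (50 nM) and biotinylated K9-monomethylated H3(1-15) peptide (75 nM), after 30 min compound exposure at room temperature.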
PLK1 PBD inh = PLK1 (human) polo-box domain binding inhibition. P53350. Plk1 PBD binding of FITC phosphopeptide, fluorescence polarization. Potency, µM, for the others: max response, negative = inhibition, actives largely listed as inhibitors. 2.8% of 360,000 active. AID 720504; further: series mostly up to about 57 µM; on the % scale 0 is the no-effect control and ±100 the full control effect; nearly all actives have a fitted effect of over 65% in size
VDR inh = inhibitors of human vitamin D receptor; P11473; VDR-SRC2-3 peptide fluorescence polarization, 2 h; Potency, µM, without a hit: max response, negative = inhibition, hits mostly inhibitors; 0.93% of 400,000 active; further: on the % scale 0 is the no-effect control and ±100 the full control effect
Target sequence (P11473 whole entry, looked up): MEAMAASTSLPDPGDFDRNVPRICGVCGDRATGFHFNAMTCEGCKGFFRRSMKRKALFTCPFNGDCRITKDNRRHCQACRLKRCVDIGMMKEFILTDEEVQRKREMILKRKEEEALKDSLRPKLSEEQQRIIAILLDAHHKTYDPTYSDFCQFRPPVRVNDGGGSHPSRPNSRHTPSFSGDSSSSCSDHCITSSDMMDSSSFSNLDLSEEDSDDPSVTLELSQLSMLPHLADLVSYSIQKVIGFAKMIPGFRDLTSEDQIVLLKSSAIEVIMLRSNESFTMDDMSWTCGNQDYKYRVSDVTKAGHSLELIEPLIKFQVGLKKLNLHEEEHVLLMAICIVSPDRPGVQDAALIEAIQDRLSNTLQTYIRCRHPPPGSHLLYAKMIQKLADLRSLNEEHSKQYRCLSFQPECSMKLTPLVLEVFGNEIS
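Fluorescence polarization assay of small-molecule disruption of VDR binding to coregulator peptide SRC2-3. Compounds and controls pin-transferred, then read after 2 h incubation at ambient room temperature.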
JMJD2A Tudor inh = blocks the human JMJD2A Tudor domain | O75164 | 4.4% of 390,000 active | AID 504339 | Potency, µM (top dose mostly 114 µM), inactives show top-dose activity change, negative = inhibition, actives largely listed as inhibitors | AlphaScreen JMJD2A-Tudor / H3K4me3 peptide binding; further: on the % scale 0 is the no-effect control and ±100 the full control effect; nearly all actives have a fitted effect of over 50% in size
HP1b binding inh = HP1-beta chromodomain-methylated histone interaction inhibition | Potency, µM (top dose mostly 114 µM), for the others: at the top dose activity change, negative = inhibition, most hits filed as inhibitors | 0.56% of 390,000 active | AlphaScreen HP1-beta / biotin-H3K9me3 peptide binding | P83916 | AID 540317; further: nearly all actives have a fitted effect of over 70% in size
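Compound inhibition of the preformed complex between 50 nM HP1-beta and 50 nM biotinylated H3K9me3 peptide was read by AlphaScreen. Buffer was PBS pH 7.4 with 0.01% Tween-20. Incubations ran 30 min at room temperature, with 10 ug/mL donor/acceptor beads.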
* marks the source's active call; other numbers are inactive results; u = inconclusive; x = no result shown; [ ] = remark or other dose. The list is not random: actives were taken first. Their share in the collection is about 6.9%. The call rests on the fitted dose curve; in most records, active means well fitted curve in the direction sought with a large enough effect; inconclusive means small, poorly fitted or top-dose-only effect, or another doubt; inactive means no such curve, though single readings can be large; an effect the other way counts as inactive or inconclusive. Potency means the concentration at half of the fitted maximal effect.

SMILES	BAZ2B inh	L3MBTL1 inh	PLK1 PBD inh	VDR inh	JMJD2A Tudor inh	HP1b binding inh
Cc1cc2ccccn2c1C(=O)c1ccc([N+](=O)[O-])o1	10µM*	-7.2%	-3.0%	-28.9%	u	-11.3%
O=C(CCN1CCC2CCC(C2)C1)c1ccccc1 (stereo not drawn)	x	x	13.4µM*	70.8µM*	-15.8%	20.5%
COc1ccc(-c2sc3ccccc3c2-c2ccc(O)cc2)cc1	x	-0.9%	-2.5%	-10.2%	-30.3%	5.7%
CCOc1cccc(=O)c2c(C)n(C)c(C)c12	56.2µM*	u	-14.9%	13.3%	u	-25.0%
Cc1cc(S(=O)(=O)NC(C)c2nnc3ccccn23)ccc1Br (stereo not drawn)	x	3.4%	3.4%	5.9%	-18.0%	12.1%
C#CCOCCOCCOCCNc1nc(N2CCN(C(=O)[C@H](CCCCN)n3cc(CN)nn3)CC2)nc(N2CCN(C(=O)[C@H](CCCN=C(N)N)n3cc(C(N)[C@H](C)CC)nn3)CC2)n1 (stereo partly drawn)	x	-2.3%	-5.3%	-11.5%	79.4µM*	18.1%
O=C(CSc1n[nH]c(-c2ccccc2)n1)NCCc1ccccc1	7.8%	x	x	4.0%	2.9%	31.3%[57 µM]
CCOC(=O)c1c(N2C(=O)CC(Sc3ccccc3C(=O)O)C2=O)sc2c1CCCC2 (stereo not drawn)	50.1µM*	1.0%	0.0%	-6.6%	u	7.7%
CCC(=O)N1CCc2cc(S(=O)(=O)NC(C(=O)NCc3ccc(OC)cc3)C(C)C)ccc21 (stereo not drawn)	x	x	x	-5.8%	-14.3%	28.3%
COc1cccc(NC(=O)Cn2nc3c4ccccc4n(Cc4cccc(F)c4)cc-3c2=O)c1	1.6%	x	x	2.7%	-20.3%	20.0%
N#CC1(NC(=O)CN2CCN(S(=O)(=O)c3ccccc3F)CC2)CCCC1	1.1%	-0.3%	-0.6%	-11.0%	0.0%	20.0%
CCCOc1ccc(-c2cc(C(F)(F)F)c(C#N)c(SCC(=O)O)n2)cc1	3.8%	x	u	-17.9%	-5.9%	58.9%
COc1ccc(Nc2cc(C(=O)NCCCN(C)Cc3ccccc3)c3ccccc3n2)c(OC)c1	u	x	x	2.3%	31.6µM*	u
COc1ccc(S(=O)(=O)N2CCOCC2)cc1NC(=O)CSc1n[nH]c(C(C)C)n1	-7.2%	40.0%	26.7µM*	1.1%	-7.6%	10.6%
CC(C)(C)c1ccccc1OCCOCCN1CCCCCC1	-38.3%	1.8%[11.4 µM]	-12.7%	2.1%	-12.8%	16.3%
CCN(CC)CCNC(=O)CCn1c(=S)[nH]c2cc3c(cc2c1=O)OCO3	12.6%	2.2%	-4.2%	16.2%	50.1µM*	17.4%
OCCN1CCN(c2nc(NCc3ccco3)c3ccccc3n2)CC1	-9.2%	-1.1%	-8.2%	-14.9%	u	4.9%
COc1ccc(-c2cc(-c3ccccc3)nc(SCC(=O)CC(=O)OC(C)C)c2C#N)cc1	0.1%	x	x	-23.4%	13.8%	42.8%
CSc1ccccc1NC(=S)N/N=C/c1cccn1Cc1cccc(C)c1	8.91µM*	x	0.0%	-10.3%	-32.6%	-2.9%
C/C(=N/Nc1ccnc2cc(Cl)ccc12)c1ccc(O)cc1	44.7µM*	-16.8%	-18.8%	-20.6%	u	-12.8%
Cc1ccc2c(C)c(C(=O)N(Cc3ccc(F)cc3)C3CCS(=O)(=O)C3)oc2c1 (stereo not drawn)	-16.9%	x	-7.2%	-5.1%	-22.1%	38.0%
COc1ccc(N2CCN(CC(O)COC(c3ccc(F)cc3)c3ccc(F)cc3)CC2)cc1 (stereo not drawn)	20µM*	x	-5.7%	-1.7%	3.55µM*	u
CCOc1ccc(NC(=S)NS(=O)(=O)c2cc(Br)ccc2OCC)cc1	x	x	11.9µM*	u	-33.6%	u

High-throughput results as filed in PubChem.
